Results taken from PubChem BioAssay AID588497 (NMMLSC, 2011).
About 780 (0.22%) of roughly 360,000 compounds were called active. Inconclusive results (about 4%) are left out. No stated cut-off is given here; in the data, active means inhibition above about 35% (passing the limit was not always enough); inconclusive means no clear call, values can overlap the other calls. For the sample, actives were picked, then their nearest neighbours and some compounds at random.

test system: Botulinum neurotoxin type F light chain protease (Clostridium botulinum); experiment: BoNT/F light chain protease inhibitors, primary screen, biochemical, flow cytometry, MLPCN library (AID 588497); details: Multiplex microsphere protease cleavage assay, at 10 µM, stronger effect = higher value; further: plate controls were buffer without enzyme for full effect and enzyme alone for no effect

Q: For Cn1c(Nc2ccccc2)cc(=O)n(C)c1=O, which inhibition is on record?
A: 35.2% (active)

Q: For O=C(CNC(=O)c1ccccc1F)c1ccc(Br)cc1, which inhibition is on record?
A: -24.7% (inactive)

Q: Which inhibition does the source give for Cc1cc(=O)oc2c3c(cc(OCC(=O)NCC(O)c4ccccc4)c12)OC(C)(C)CC3 (configuration not stated) here?
A: -2% (inactive)

Q: With Cc1ccc(C(=O)COc2cccc(NC(=O)c3ccco3)c2)cc1 as the molecule, how does the inhibition read?
A: 44.6% (active)

Q: For c1ccc(Cc2c(-c3ccco3)nc3c4ccccc4ccn23)cc1, which inhibition is on record?
A: 4.5% (inactive)

Q: For COc1ccc(-c2cc(NC(C)=O)c3ncc(-c4cc(OC)c(OC)c(OC)c4)n3c2)cn1, which inhibition is on record?
A: 2.1% (inactive)

Q: With CCCCC[C@H](C)N1C[C@@H](COCc2ccccc2)Oc2cc(N3CC[C@@H](N(C)C)C3)ccc2S1(=O)=O as the molecule, how does the inhibition read?
A: -14% (inactive)

Q: How did the inhibition turn out when COC(=O)c1sccc1NC(=O)CCC1CCCC1 was run?
A: 1.8% (inactive)

Q: Which inhibition does the source give for CN1CCN(c2ccc(NC(=O)c3ccccc3)cc2)CC1 here?
A: 38.8% (active)

Q: How did the inhibition turn out when COc1ccc(/C=N/N(C)C2=NS(=O)(=O)c3ccccc32)cc1OC was run?
A: -14.8% (inactive)

Q: How did the inhibition turn out when CCCCc1c(-c2ccc(Cl)cc2)ncn1CCc1ccccc1OC was run?
A: 0.1% (inactive)

Q: Which inhibition does the source give for C=CCC[C@@H](CCCCC)OC(=O)/C=C/[C@@H](O)[C@H](O)C[C@H](O)CC=C here?
A: 4.2% (inactive)

Q: For NNC(=O)CNC(c1ccccc1)c1cc(Cl)ccc1NC(=O)c1ccccc1 (configuration not stated), which inhibition is on record?
A: 43.2% (active)

Q: Which inhibition does the source give for O=C(NCCc1c[nH]c2ccccc12)C1CCN(Cc2ccc(Br)cc2)CC1 here?
A: -27.7% (inactive)

Q: With CC(=O)Oc1ccc(NC(=O)CCC2CCCCC2)c(C(=O)O)c1 as the molecule, how does the inhibition read?
A: 37.7% (active)

Q: How did the inhibition turn out when C=CCOCCN(C)C1=NS(=O)(=O)c2ccccc21 was run?
A: -7.4% (inactive)

Q: How did the inhibition turn out when CCOc1ccc(CNC(=O)C2CCCN(c3nnc(C)c4c(C)n(-c5ccccc5)nc34)C2)cc1 (configuration not stated) was run?
A: 10.7% (inactive)

Q: Cc1cc(C(=O)NNC(=O)CCC2CCCCC2)c(C)o1 was tested. Which inhibition did it give?
A: 0.3% (inactive)

Q: Which inhibition does the source give for Cc1cc(Cl)ccc1-c1nc(NCCN(C)C)nc2ccsc12 here?
A: -4.9% (inactive)

Q: How did the inhibition turn out when Cc1nc2c(OCC(=O)C(C)(C)C)cccn2c1N(C)Cc1cccs1 was run?
A: 4.6% (inactive)

Q: For CC1(C)CC(=O)C=C(N2CCOCC2)C1, which inhibition is on record?
A: -0.6% (inactive)

Q: CCOCCC(=O)Nc1ccc2c(c1)c(=O)n(C)n2-c1ccc2ccccc2c1 was tested. Which inhibition did it give?
A: -6% (inactive)

Q: OC(c1ccccc1)c1nc(/C=C/c2ccc(C(F)(F)F)cc2)cs1 (configuration not stated) was tested. Which inhibition did it give?
A: -10.4% (inactive)

Q: How did the inhibition turn out when CCc1nc2c(OCCC3CCCCC3)cccn2c1N(C)C(=O)c1ccco1 was run?
A: 1.8% (inactive)

Q: How did the inhibition turn out when Cc1cc2nc(-c3ccc(Cl)cc3)c(Cc3cccc(F)c3)n2c(C)c1Br was run?
A: -1.2% (inactive)

Q: With CCC(c1nnnn1-c1ccc2c(c1)OCCO2)N1CCN(c2ccc(C(F)(F)F)cn2)CC1 (configuration not stated) as the molecule, how does the inhibition read?
A: 6.4% (inactive)

Q: Which inhibition does the source give for COc1ccc(CC(N)c2csc(NC(=O)NC(c3ccccc3)c3ccccc3)n2)cc1 (configuration not stated) here?
A: -27.6% (inactive)

Q: With CC(NCC(=O)Nc1cc(Cl)cc(Cl)c1)c1ccccc1 (configuration not stated) as the molecule, how does the inhibition read?
A: 2.2% (inactive)

Q: With Cc1c(NC(=O)c2coc(=O)c(Br)c2)c(=O)n(-c2ccccc2)n1C as the molecule, how does the inhibition read?
A: 0.1% (inactive)

Q: Which inhibition does the source give for CC(C)Nc1nc(NCCOc2ccccc2Cl)c2sccc2n1 here?
A: -12.7% (inactive)

Q: Cc1cccc(C)c1Cn1c(C)c(C(=O)NCc2cccc(Cl)c2)sc1=O was tested. Which inhibition did it give?
A: -3.1% (inactive)

Q: With CCCCCc1c(Cc2ccccc2)ncn1CCc1ccccc1OC as the molecule, how does the inhibition read?
A: -7% (inactive)

Q: For Cc1ccc2[nH]cc(CCNC(=O)c3ccc([N+](=O)[O-])cc3)c2c1, which inhibition is on record?
A: -0.3% (inactive)

Q: Cn1c(=O)c2c(nc(NCc3ccccc3)n2CC(N)=O)n(C)c1=O was tested. Which inhibition did it give?
A: -8.9% (inactive)

Q: For Cc1ccc(Cc2c(-c3ccc(Cl)cc3)nc3c4ccccc4ccn23)cc1, which inhibition is on record?
A: -5.5% (inactive)

Q: CC(=O)Nc1cc(-c2ccc(N3CCN(C)CC3)cc2)cn2c(-c3ccc(F)cc3)cnc12 was tested. Which inhibition did it give?
A: -13.3% (inactive)

Q: Which inhibition does the source give for CC(=O)N1Cc2cc(C(=O)NCc3cccc(F)c3)nc(-c3cccc(C4=CCCCC4)c3)c2[C@H]1CCO here?
A: -0.7% (inactive)

Q: CCc1c(C)nc(N2CCN(Cc3ccccc3)CC2)[nH]c1=O was tested. Which inhibition did it give?
A: 6.6% (inactive)

Q: CN(C)C1CN(Cc2cn(Cc3ccccc3)nn2)S(=O)(=O)C1 (configuration not stated) was tested. Which inhibition did it give?
A: -1.7% (inactive)

Q: With O=C(CCC(=O)N1CCN(S(=O)(=O)c2ccccc2)CC1)NC1CCCc2ccccc21 (configuration not stated) as the molecule, how does the inhibition read?
A: 7.9% (inactive)

Q: With Clc1cccc(Cc2c(-c3cccc(Cl)c3)nc3ccc(Cl)cn23)c1 as the molecule, how does the inhibition read?
A: -3.7% (inactive)

Q: For CC=CCn1c(SCCCc2ccccc2)nc2c1c(=O)[nH]c(=O)n2C, which inhibition is on record?
A: -3.4% (inactive)

Q: O=S1(=O)N=C(N(CCO)/N=C/c2ccccc2F)c2ccccc21 was tested. Which inhibition did it give?
A: 74.7% (active)

Q: How did the inhibition turn out when NC(Cc1ccc(F)cc1)c1csc(Nc2nncc3ccccc23)n1 (configuration not stated) was run?
A: -21.6% (inactive)

Q: With Cc1cc(C)c(S(=O)(=O)NN=C2c3ccccc3[C@H]3Cc4csc[n+]4[C@@H]23)c(C)c1 as the molecule, how does the inhibition read?
A: -7.5% (inactive)

Q: Which inhibition does the source give for COC(=O)CN(c1nc(C)c(Cl)c(OC)n1)S(=O)(=O)c1ccc(C)cc1 here?
A: 41.2% (active)

Q: For Cc1c(NC(=O)c2cccnc2)c(=O)n(-c2ccccc2)n1C, which inhibition is on record?
A: 58.9% (active)

Q: Which inhibition does the source give for Cc1nn(C)c(C)c1Sc1ccccc1N here?
A: -4.3% (inactive)

Q: How did the inhibition turn out when CCC/C(C)=N\Nc1nc2c(c(=O)n(C)c(=O)n2C)n1C was run?
A: 46.4% (active)

Q: CN(CC(=O)Nc1ccc(Cl)cc1)C(=O)c1ccc(COc2ccccc2)cc1 was tested. Which inhibition did it give?
A: 8.6% (inactive)

Q: Cc1cc(O)c(C(=O)/C=C/c2c(F)c(F)c(F)c(F)c2F)c(=O)o1 was tested. Which inhibition did it give?
A: 39.9% (active)

Q: O=C1/C(=C/c2ccc(F)cc2)SC(=S)N1NS(=O)(=O)c1ccccc1 was tested. Which inhibition did it give?
A: 0.7% (inactive)

Q: With C/C(=N\NC(=O)c1ccccc1F)c1ccccn1 as the molecule, how does the inhibition read?
A: -0.7% (inactive)

Q: Cc1cc(Br)cn2c(Cc3cccc(F)c3)c(-c3cccc(Br)c3)nc12 was tested. Which inhibition did it give?
A: 5.5% (inactive)

Q: Cc1nc2c(OCc3ccc(Cl)cc3Cl)cccn2c1N(C)CC1CC1 was tested. Which inhibition did it give?
A: -6% (inactive)

Q: For O=C(Nc1ccc(-c2nnc(-c3ccccc3)o2)cc1)C1CCCO1 (configuration not stated), which inhibition is on record?
A: -1.7% (inactive)

Q: With Cc1cc(O)c(Sc2ccccc2)c(=O)o1 as the molecule, how does the inhibition read?
A: -0.7% (inactive)

Q: Which inhibition does the source give for OC(c1ccc(Cl)c(F)c1)c1ncc(-c2ccccc2Cl)[nH]1 (configuration not stated) here?
A: -8.1% (inactive)

Q: COc1cccc(NC(=O)N2C3CCCC2CC(NC(C)=O)C3)c1 (configuration not stated) was tested. Which inhibition did it give?
A: 28.5% (inactive)

Q: How did the inhibition turn out when CC(C)C[C@H]1CNC(=S)N1C[C@H]1CCCN1C[C@H](Cc1ccc(O)cc1)N1C[C@H](Cc2ccc(O)cc2)N(CC2CCCCC2)C1=S was run?
A: -11% (inactive)

Q: Which inhibition does the source give for CCCn1nnc2sc3c(c2c1=O)CCC(C)C3 (configuration not stated) here?
A: -1.8% (inactive)

Q: Which inhibition does the source give for COc1ccccc1CNC(=O)c1cc(-c2cc(Cl)ccc2C)n[nH]1 here?
A: -6.5% (inactive)

Q: Which inhibition does the source give for COc1ccccc1CNC(=O)[C@@H]1CCCN1C(=O)[C@@H]1Cc2ccccc2CN1C(=O)OC(C)(C)C here?
A: -3.1% (inactive)

Q: Which inhibition does the source give for O=C(C[n+]1cc(Br)cc2ccccc21)c1ccc(F)cc1 here?
A: 41.8% (active)

Q: How did the inhibition turn out when COc1cncc(-c2cnc3sc(NCCc4ccccn4)nn23)c1 was run?
A: -4.1% (inactive)

Q: CC1(C)CC(=O)C=C(N2CCCC2)C1 was tested. Which inhibition did it give?
A: 43.8% (active)

Q: For COc1ccc(C(c2nnnn2C2CCCC2)N2CCN(C/C=C/c3ccccc3)CC2)cc1 (configuration not stated), which inhibition is on record?
A: -6.6% (inactive)

Q: Which inhibition does the source give for CCCCCc1c(-c2cccc(Br)c2)ncn1CCc1ccccc1OC here?
A: -6.3% (inactive)

Q: COC(=O)CNc1nc(Cl)nc(N2CCC(C)CC2)n1 was tested. Which inhibition did it give?
A: -7.3% (inactive)

Q: With CC(C)C[C@H]1CNC(=O)C(=O)N1C[C@H]1CCCN1C[C@H](Cc1ccc(O)cc1)N1C[C@H](CC(C)C)N(CC2CCCCCC2)C(=O)C1=O as the molecule, how does the inhibition read?
A: -9.5% (inactive)

Q: Which inhibition does the source give for Oc1cccc2cc(-c3ccncc3)cnc12 here?
A: -5.1% (inactive)

Q: Which inhibition does the source give for CCCN1C2CCCC1CC(NC(=O)c1cccc(OC)c1)C2 (configuration not stated) here?
A: 34.7% (active)

Q: With CCc1nc2ccc(C(=O)NCc3ccc(OC)cc3)cn2c1N(CC)Cc1cccc(Br)c1 as the molecule, how does the inhibition read?
A: -5.2% (inactive)

Q: For Cc1ccc(CNC(=O)C2CCCN2C(=O)NCc2ccccc2)cc1 (configuration not stated), which inhibition is on record?
A: 5.7% (inactive)

Q: With COc1ccccc1-n1cn[nH]c1=S as the molecule, how does the inhibition read?
A: 0.3% (inactive)

Q: Which inhibition does the source give for CC(C)(C)CC(=O)Nc1nc(C(N)Cc2ccc(C(F)(F)F)cc2)cs1 (configuration not stated) here?
A: -15.5% (inactive)

Q: How did the inhibition turn out when Cc1ccc2nc(-c3ccco3)c(Cc3cccc(Cl)c3)n2c1 was run?
A: 0% (inactive)

Q: Which inhibition does the source give for CCCCCc1c(C)nc(N2CCN(Cc3ccc4c(c3)OCO4)CC2)[nH]c1=O here?
A: 39.2% (active)

Q: Cc1c(NC(=O)c2c([N+](=O)[O-])cnn2C)c(=O)n(-c2ccccc2)n1C was tested. Which inhibition did it give?
A: -13.3% (inactive)

Q: With CCOCCn1c(-c2ccccc2)nc2ccccc21 as the molecule, how does the inhibition read?
A: 65.4% (active)

Q: How did the inhibition turn out when Nc1ccccc1Sc1cc(Cl)nnc1Cl was run?
A: 82.9% (active)

Q: For NC(c1csc(NC(=O)Nc2ccccc2Oc2ccccc2)n1)c1ccccc1Cl (configuration not stated), which inhibition is on record?
A: -12.1% (inactive)

Q: Which inhibition does the source give for COc1ccc(Br)c(Cn2c(C)c(C(=O)NCc3cccs3)sc2=O)c1 here?
A: 3.6% (inactive)

Q: CCCCCn1nnnc1-c1nc2cc3ccccc3cc2[nH]c1=O was tested. Which inhibition did it give?
A: 4.1% (inactive)

Q: Which inhibition does the source give for COc1cc(N2CCCC2)c(OC)cc1/C=C(/C#N)c1cccc(Br)c1 here?
A: 169% (active)

Q: For Cc1ccc(CC2(C)C(=O)Nc3ccc(OC(F)(F)F)cc32)cc1 (configuration not stated), which inhibition is on record?
A: -5% (inactive)

Q: Which inhibition does the source give for O=C(NCCc1ccc(Cl)cc1)C1CCCN1C(=O)NCc1ccccc1 (configuration not stated) here?
A: -20.3% (inactive)

Q: How did the inhibition turn out when CC12CCC(=O)C=C1CCC1C2C(O)CC2(C)C1CCC2(O)C(O)CO (configuration not stated) was run?
A: -2.7% (inactive)

Q: How did the inhibition turn out when C=C1C(=O)OC2C1CCC(C)=CCCC1(C)OC21 (configuration not stated) was run?
A: -2.6% (inactive)

Q: With CCc1nc2ccc(C(=O)Nc3cccc(OC)c3)cn2c1N(CCC(C)C)CCN(C)C as the molecule, how does the inhibition read?
A: 3% (inactive)

Q: With COc1ccc(CN2C3CCCC2CC(NC(=O)c2cccc(F)c2)C3)cc1 (configuration not stated) as the molecule, how does the inhibition read?
A: -2.5% (inactive)

Q: For CN(C)C(=O)c1cccc(-c2cnc3sc(NCc4ccc5c(c4)OCO5)nn23)c1, which inhibition is on record?
A: -7.5% (inactive)
